# Whole data set: some 2,900 compounds, median “NF-kB SEAP reporter activity, fold change vs agonist alone” near 0.99, cut for the highest 2% near 2.6. The list comes from a sample in which the highest values are over-represented; it also holds similar structures and randomly drawn compounds.
# Experiments:
# RAW-Dual [1] = experiment: NF-kB SEAP reporter activity, fold change vs agonist alone; higher = enhanced NF-kB activity; settings: library stock concentration (final ~1000-fold dilution): 10 mM
# How it was run: (§1)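 Cytotoxic wells were those whose IncuCyte confluency was below 70% of agonist controls in both mask sets. The cells were RAW-Dual macrophages at 50,000 cells/well in DMEM on 384-well plates, dosed with 50 nL of library stock by pin tool, stimulated with a PRR agonist 1 h later, and kept at 37 °C, 5% CO2 for 20 hours. IRF and NF-κB reporter activity, as fold change over agonist-alone wells, came from supernatant read by QuantiLuc luminescence and QuantiBlue absorbance, respectively.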
# RAW-Dual [2] = experiment: NF-kB SEAP reporter activity, fold change vs agonist alone; cytotoxicity flag (confluency mask): not cytotoxic; higher = enhanced NF-kB activity
# How it was run: as §1
# RAW-Dual [3] = experiment: NF-kB SEAP reporter activity, fold change vs agonist alone; cytotoxicity flag (confluency mask): cytotoxic (confluency <70% of control); higher = enhanced NF-kB activity
# How it was run: as §1
# [4] = cytotoxicity flag (confluency mask): not cytotoxic, agonist: Imiquimod (TLR7) […]
# [5] = cytotoxicity flag (confluency mask): not cytotoxic, agonist: MPLA (TLR4) […]
# [6] = agonist: ODN 1826 (TLR9) 0.5 ug/mL
# [7] = agonist: Pam2CSK4 (TLR2/6) 0.1 ug/mL
# [8] = agonist: Pam3CSK4 (TLR2/1) 0.1 ug/mL
# [9] = cytotoxicity flag (confluency mask): cytotoxic (confluency <70% of control), agonist: Imiquimod (TLR7) […]
# [10] = cytotoxicity flag (confluency mask): cytotoxic (confluency <70% of control), agonist: MPLA (TLR4) […]
structure (smiles),measurement,setting,value
CCOC(=O)Nc1ccc(NCc2ccc(F)cc2)nc1N.O=C(O)/C=C/C(=O)O,NF-kB SEAP reporter activity,RAW-Dual [1]; [4],0.871
same,NF-kB SEAP reporter activity,RAW-Dual [1]; [5],1.23
CCOC(=O)Nc1ccc(NCc2ccc(F)cc2)nc1N.O=C(O)/C=C/C(=O)O (library stock concentration (final ~1000-fold dilution): 10 mM),NF-kB SEAP reporter activity,RAW-Dual [2]; agonist: LPS (TLR4) 0.1 ug/mL,1.03
same,NF-kB SEAP reporter activity,RAW-Dual [2]; [6],1.1
same,NF-kB SEAP reporter activity,RAW-Dual [2]; [7],0.993
same,NF-kB SEAP reporter activity,RAW-Dual [2]; [8],1.01
CC(C)CN(CC(O)C(Cc1ccccc1)NC(=O)OC1COC2OCCC12)S(=O)(=O)c1ccc(N)cc1.CCO (stereo unspecified) (library stock concentration (final ~1000-fold dilution): 10 mM),NF-kB SEAP reporter activity,RAW-Dual [2]; agonist: LPS (TLR4) 0.1 ug/mL,1.78
same,NF-kB SEAP reporter activity,RAW-Dual [2]; [6],1.57
same,NF-kB SEAP reporter activity,RAW-Dual [2]; [7],1.42
same,NF-kB SEAP reporter activity,RAW-Dual [2]; [8],1.43
CC(C)CN(CC(O)C(Cc1ccccc1)NC(=O)OC1COC2OCCC12)S(=O)(=O)c1ccc(N)cc1.CCO (stereo unspecified),NF-kB SEAP reporter activity,RAW-Dual [1]; [4],1.42
same,NF-kB SEAP reporter activity,RAW-Dual [1]; [5],1.49
COc1ccc(Cn2c3ncnc4c(ncn4Cc4ccc(OC)cc4)c-3nc2=O)cc1,NF-kB SEAP reporter activity,RAW-Dual [1]; [4],1.43
same,NF-kB SEAP reporter activity,RAW-Dual [1]; [5],2.08
COc1ccc(Cn2c3ncnc4c(ncn4Cc4ccc(OC)cc4)c-3nc2=O)cc1 (library stock concentration (final ~1000-fold dilution): 10 mM),NF-kB SEAP reporter activity,RAW-Dual [2]; agonist: LPS (TLR4) 0.1 ug/mL,1.73
same,NF-kB SEAP reporter activity,RAW-Dual [2]; [6],1.45
same,NF-kB SEAP reporter activity,RAW-Dual [2]; [7],0.409
same,NF-kB SEAP reporter activity,RAW-Dual [2]; [8],0.8
CC(=O)c1ccc2c(c1)c1cc(C(C)=O)ccc1n2CCNC(C)C,NF-kB SEAP reporter activity,RAW-Dual [1]; [9],0.147
same,NF-kB SEAP reporter activity,RAW-Dual [1]; [10],0.242
CC(=O)c1ccc2c(c1)c1cc(C(C)=O)ccc1n2CCNC(C)C (library stock concentration (final ~1000-fold dilution): 10 mM),NF-kB SEAP reporter activity,RAW-Dual [3]; agonist: LPS (TLR4) 0.1 ug/mL,0.301
same,NF-kB SEAP reporter activity,RAW-Dual [3]; [6],0.193
same,NF-kB SEAP reporter activity,RAW-Dual [3]; [7],0.0764
same,NF-kB SEAP reporter activity,RAW-Dual [3]; [8],0.183
COc1ccccc1-c1cc(Nc2cccc(CS(N)(=O)=O)c2)ncn1,NF-kB SEAP reporter activity,RAW-Dual [1]; [4],1.45
same,NF-kB SEAP reporter activity,RAW-Dual [1]; [5],2.59
COc1ccccc1-c1cc(Nc2cccc(CS(N)(=O)=O)c2)ncn1 (library stock concentration (final ~1000-fold dilution): 10 mM),NF-kB SEAP reporter activity,RAW-Dual [2]; agonist: LPS (TLR4) 0.1 ug/mL,2.67
same,NF-kB SEAP reporter activity,RAW-Dual [2]; [6],2.18
same,NF-kB SEAP reporter activity,RAW-Dual [2]; [7],0.783
same,NF-kB SEAP reporter activity,RAW-Dual [2]; [8],1.55
NC(=O)c1cccc(-c2cc(Nc3ccc(OC(F)(F)F)cc3)ncn2)c1,NF-kB SEAP reporter activity,RAW-Dual [1]; [4],1.24
same,NF-kB SEAP reporter activity,RAW-Dual [1]; [5],1.11
COc1cc(F)ccc1-c1ncnc(Nc2cccc(CS(C)(=N)=O)c2)n1 (stereo unspecified),NF-kB SEAP reporter activity,RAW-Dual [1]; [9],1.26
same,NF-kB SEAP reporter activity,RAW-Dual [1]; [10],1.31
NC(=O)c1cccc(-c2cc(Nc3ccc(OC(F)(F)F)cc3)ncn2)c1 (library stock concentration (final ~1000-fold dilution): 10 mM),NF-kB SEAP reporter activity,RAW-Dual [2]; agonist: LPS (TLR4) 0.1 ug/mL,1.21
same,NF-kB SEAP reporter activity,RAW-Dual [2]; [6],0.672
same,NF-kB SEAP reporter activity,RAW-Dual [2]; [7],0.944
same,NF-kB SEAP reporter activity,RAW-Dual [2]; [8],0.869
COc1cc(F)ccc1-c1ncnc(Nc2cccc(CS(C)(=N)=O)c2)n1 (stereo unspecified) (library stock concentration (final ~1000-fold dilution): 10 mM),NF-kB SEAP reporter activity,RAW-Dual [3]; agonist: LPS (TLR4) 0.1 ug/mL,0.786
same,NF-kB SEAP reporter activity,RAW-Dual [3]; [6],1.4
same,NF-kB SEAP reporter activity,RAW-Dual [3]; [7],0.277
same,NF-kB SEAP reporter activity,RAW-Dual [3]; [8],0.421
CCOc1cc(=O)[nH]cc1-c1ccc(CC(=O)Nc2cc(C(C)(C)C(F)(F)F)on2)c(F)c1,NF-kB SEAP reporter activity,RAW-Dual [1]; [4],0.281
same,NF-kB SEAP reporter activity,RAW-Dual [1]; [5],0.545
CCOc1cc(=O)[nH]cc1-c1ccc(CC(=O)Nc2cc(C(C)(C)C(F)(F)F)on2)c(F)c1 (library stock concentration (final ~1000-fold dilution): 10 mM),NF-kB SEAP reporter activity,RAW-Dual [2]; agonist: LPS (TLR4) 0.1 ug/mL,0.538
same,NF-kB SEAP reporter activity,RAW-Dual [2]; [6],0.276
same,NF-kB SEAP reporter activity,RAW-Dual [2]; [7],0.163
same,NF-kB SEAP reporter activity,RAW-Dual [2]; [8],0.188
CC(C)=CCCC(C)(OC1OC(CO)C(O)C(O)C1O)C1CCC2(C)C1C(O)CC1C3(C)CCC(OC4OC(CO)C(O)C(O)C4OC4OC(CO)C(O)C(O)C4O)C(C)(C)C3CCC12C (stereo unspecified) (library stock concentration (final ~1000-fold dilution): 10 mM),NF-kB SEAP reporter activity,RAW-Dual [2]; agonist: LPS (TLR4) 0.1 ug/mL,0.838
same,NF-kB SEAP reporter activity,RAW-Dual [2]; [6],1.11
same,NF-kB SEAP reporter activity,RAW-Dual [2]; [7],0.899
same,NF-kB SEAP reporter activity,RAW-Dual [2]; [8],1.02
CC(C)=CCCC(C)(OC1OC(CO)C(O)C(O)C1O)C1CCC2(C)C1C(O)CC1C3(C)CCC(OC4OC(CO)C(O)C(O)C4OC4OC(CO)C(O)C(O)C4O)C(C)(C)C3CCC12C (stereo unspecified),NF-kB SEAP reporter activity,RAW-Dual [1]; [4],1.01
same,NF-kB SEAP reporter activity,RAW-Dual [1]; [5],1.02
CCCC(Nc1nc(-c2ccc(NC(=O)NCC)c(OC)c2)ncc1C)c1cccnc1 (stereo unspecified) (library stock concentration (final ~1000-fold dilution): 10 mM),NF-kB SEAP reporter activity,RAW-Dual [2]; agonist: LPS (TLR4) 0.1 ug/mL,5.93
same,NF-kB SEAP reporter activity,RAW-Dual [2]; [6],3.66
same,NF-kB SEAP reporter activity,RAW-Dual [2]; [7],2.2
same,NF-kB SEAP reporter activity,RAW-Dual [2]; [8],2.92
CCCC(Nc1nc(-c2ccc(NC(=O)NCC)c(OC)c2)ncc1C)c1cccnc1 (stereo unspecified),NF-kB SEAP reporter activity,RAW-Dual [1]; [4],2.63
same,NF-kB SEAP reporter activity,RAW-Dual [1]; [5],2.57
O=C(/C=C/c1ccc(O)c(O)c1/C=C/c1ccc(O)c(O)c1)OC(Cc1ccc(O)c(O)c1)C(=O)O (stereo unspecified),NF-kB SEAP reporter activity,RAW-Dual [1]; [4],0.405
same,NF-kB SEAP reporter activity,RAW-Dual [1]; [5],0.891
O=C(/C=C/c1ccc(O)c(O)c1/C=C/c1ccc(O)c(O)c1)OC(Cc1ccc(O)c(O)c1)C(=O)O (stereo unspecified) (library stock concentration (final ~1000-fold dilution): 10 mM),NF-kB SEAP reporter activity,RAW-Dual [2]; agonist: LPS (TLR4) 0.1 ug/mL,1.09
same,NF-kB SEAP reporter activity,RAW-Dual [2]; [6],0.836
same,NF-kB SEAP reporter activity,RAW-Dual [2]; [7],0.837
same,NF-kB SEAP reporter activity,RAW-Dual [2]; [8],0.289
CCn1c2ccccc2c2cc(CNCc3ccccc3OC)ccc21.Cl (library stock concentration (final ~1000-fold dilution): 10 mM),NF-kB SEAP reporter activity,RAW-Dual [3]; agonist: LPS (TLR4) 0.1 ug/mL,1.06
same,NF-kB SEAP reporter activity,RAW-Dual [3]; [6],0.394
same,NF-kB SEAP reporter activity,RAW-Dual [3]; [7],0.659
same,NF-kB SEAP reporter activity,RAW-Dual [3]; [8],0.641
CCn1c2ccccc2c2cc(-n3nncc3-c3ccccc3)ccc21,NF-kB SEAP reporter activity,RAW-Dual [1]; [4],1.66
same,NF-kB SEAP reporter activity,RAW-Dual [1]; [5],2.14
CCn1c2ccccc2c2cc(-n3nncc3-c3ccccc3)ccc21 (library stock concentration (final ~1000-fold dilution): 10 mM),NF-kB SEAP reporter activity,RAW-Dual [2]; agonist: LPS (TLR4) 0.1 ug/mL,3.15
same,NF-kB SEAP reporter activity,RAW-Dual [2]; [6],1.82
same,NF-kB SEAP reporter activity,RAW-Dual [2]; [7],1.81
same,NF-kB SEAP reporter activity,RAW-Dual [2]; [8],2.79

# Source: the supplement of paper PMC10037445
